Test results as given in PubChem BioAssay (EPA / NIEHS).
“And” between values parts separate entries of the source, which are not always exact repeats. Identical values can stand only once. More than one record can exist for a structure, and the calls need not agree. The source made the active and inactive calls. How the source made its calls: active means hit-call score of the fitted dose curve at least 0.9, where 1 is the maximum; inactive means score below 0.9.

Read-out: Tumor necrosis factor (Homo sapiens) (UniProt P01375)
Assay: BSK_LPS_TNFa: BioMAP Diversity Plus: LPS Assay for Tumour Necrosis Factor alpha (TNFa) Biomarker Activity (AID 2283085);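 on AC50: TNFa protein level quantified by ELISA in the co-culture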
Settings: primary human HUVEC with PBMC; actives raise or lower the signal
Method in brief: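 Cells (umbilical vein endothelium plus peripheral blood mononuclear cells) were dosed with chemical, incubated 24 h, then TNFa was quantified by ELISA; values derive from bidirectional fitting with DMSO as baseline.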

Chain of Tumor necrosis factor (Homo sapiens) (P01375 whole entry, looked up): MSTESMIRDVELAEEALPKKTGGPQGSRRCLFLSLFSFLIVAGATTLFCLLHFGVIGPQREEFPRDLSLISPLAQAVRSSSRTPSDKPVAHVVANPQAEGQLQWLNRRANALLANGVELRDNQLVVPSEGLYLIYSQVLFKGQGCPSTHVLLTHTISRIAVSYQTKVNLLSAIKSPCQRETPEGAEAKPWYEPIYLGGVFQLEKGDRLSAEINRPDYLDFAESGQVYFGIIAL

For O=C(O)C(F)(F)C(F)(F)C(F)(F)C(F)(F)F, which outcome is on record?
Its outcome is “inactive”.

How did the outcome turn out when OCC(F)(F)C(F)(F)C(F)(F)C(F)(F)C(F)(F)C(F)(F)F was run?
Its outcome is “inactive”.

With C=C(C)C(=O)OCCC(F)(F)C(F)(F)C(F)(F)C(F)(F)C(F)(C(F)(F)F)C(F)(F)F as the compound, how does the outcome read?
The outcome was “inactive”.

O=P(O)(O)OCCC(F)(F)C(F)(F)C(F)(F)C(F)(F)C(F)(F)C(F)(F)F was tested. Which outcome did it give?
Its outcome is “inactive”.

Which outcome does the source give for O=S(=O)(OCC(F)F)C(F)(F)F here?
Its outcome is “inactive”.

With O=C(CC(=O)C(F)(F)C(F)(F)F)C(F)(F)F as the compound, how does the outcome read?
Its outcome is “inactive”.

With C=CC(=O)OCC(F)(F)C(F)(F)C(F)(F)C(F)(F)COC(=O)C=C as the compound, how does the AC50 read?
Its AC50 is 18.3 µM (active) and 18.1 µM (active).

Which outcome does the source give for CCCCCCCCC(F)(F)C(F)(F)C(F)(F)C(F)(F)C(F)(F)C(F)(F)F here?
The outcome was “inactive”.

With N=C(N)C(F)(F)C(F)(F)C(F)(F)C(F)(F)C(F)(F)C(F)(F)C(F)(F)F as the compound, how does the AC50 read?
Its AC50 is 33.1 µM (active).

And the outcome?
The outcome was “inactive”.

How did the outcome turn out when O=C(O)C(F)(F)C(F)(F)F was run?
The outcome was “inactive”.

How did the outcome turn out when FC(F)(I)C(F)(F)C(F)(F)C(F)(F)I was run?
The outcome was “inactive”.

With FC(F)(F)C(F)(F)C(F)(F)C(F)(F)C(F)(F)C(F)(F)C(F)(F)C(F)(F)F as the compound, how does the outcome read?
Its outcome is “inactive”.

How did the outcome turn out when FC(F)(F)C(F)(F)C(F)(F)N(C(F)(F)C(F)(F)C(F)(F)F)C(F)(F)C(F)(F)C(F)(F)F was run?
Its outcome is “inactive”.

FC(F)(F)C(F)(F)CNCC(F)(F)C(F)(F)F was tested. Which outcome did it give?
The outcome was “inactive”.

With FC(F)(F)C(F)(F)C(F)(F)C(F)(F)C(F)(F)C(F)(F)CCS as the compound, how does the outcome read?
The outcome was “inactive”.

O=C(O)C(F)(F)C(F)(F)C(F)(F)F was tested. Which outcome did it give?
Its outcome is “inactive”.

Which outcome does the source give for O=C(O)C(F)(F)C(F)(F)C(F)(F)C(F)(F)C(F)(F)C(F)(F)C(F)(F)C(F)(F)Cl here?
The outcome was “inactive”.

How did the outcome turn out when O=C(O)C(F)(OC(F)(F)C(F)(OC(F)(F)C(F)(OC(F)(F)C(F)(F)C(F)(F)F)C(F)(F)F)C(F)(F)F)C(F)(F)F (stereo not given) was run?
Its outcome is “inactive”.

With FC(F)(Br)C(F)(F)C(F)(F)C(F)(F)C(F)(F)C(F)(F)Br as the compound, how does the outcome read?
The outcome was “inactive”.

For O=C(O)C(F)(F)C(F)(F)C(F)F, which outcome is on record?
The outcome was “inactive”.

For O=C(O)C(F)(OC(F)(F)C(F)(OC(F)(F)C(F)(F)C(F)(F)F)C(F)(F)F)C(F)(F)F (stereo not given), which outcome is on record?
The outcome was “inactive”.

CCCCC(CC)COP(=O)(O)OCC(CC)CCCC (stereo not given) was tested. Which outcome did it give?
Its outcome is “inactive”.

How did the outcome turn out when C=CC(F)(F)C(F)(F)C(F)(F)C(F)(F)C(F)(F)C(F)(F)C(F)(F)C(F)(F)F was run?
Its outcome is “inactive”.

With COC(=O)CCC(F)(F)C(F)(F)C(F)(F)C(F)(F)F as the compound, how does the outcome read?
Its outcome is “inactive”.

Which outcome does the source give for C=CC(=O)OCC(F)(F)C(F)(F)C(F)(F)C(F)(F)C(F)(F)C(F)(F)C(F)(F)F here?
The outcome was “inactive”.

Which outcome does the source give for FC(F)(F)C(F)(F)C(F)(F)C(F)(F)C(F)(F)C(F)(F)CC1CO1 (stereo not given) here?
Its outcome is “inactive”.

How did the outcome turn out when FC(F)(F)C(F)(F)C(F)(F)C(F)(F)C(F)(F)C(F)(F)C(F)(F)C(F)(F)CCS was run?
The outcome was “inactive”.

For OCC(F)(F)C(F)(F)C(F)(F)C(F)(F)C(F)(F)C(F)F, which outcome is on record?
The outcome was “inactive”.

FC1CC(F)(F)C(F)(F)C1(F)F (stereo not given) was tested. Which outcome did it give?
The outcome was “inactive”.

For FC(F)(F)C(F)(F)C(F)(F)CI, which outcome is on record?
Its outcome is “inactive”.

Which outcome does the source give for NC(=O)C(F)(F)C(F)(F)C(F)(F)C(F)(F)F here?
Its outcome is “inactive”.

For C=CC(F)(F)C(F)(F)C(F)(F)C(F)(F)C(F)(F)C(F)(F)C(F)(F)C(F)(F)C=C, which outcome is on record?
Its outcome is “inactive”.

With OCC(F)(F)C(F)(F)C(F)(F)C(F)F as the compound, how does the outcome read?
The outcome was “inactive”.

How did the outcome turn out when OCC(F)(F)C(F)(F)C(F)(F)F was run?
The outcome was “inactive”.

OCCCC(F)(F)C(F)(F)C(F)(F)F was tested. Which outcome did it give?
The outcome was “inactive”.

Which outcome does the source give for O=S(=O)(OCCOC(F)(F)F)C(F)(F)F here?
Its outcome is “inactive”.

Read-out: Vascular cell adhesion molecule 1 (VCAM1), VCAM1 (gene 7412)
Assay: BSK_LPS_VCAM1: BioMAP Diversity Plus: LPS Assay for Vascular cell adhesion molecule 1 (VCAM1) Biomarker Activity (AID 2283086)
Settings: primary human HUVEC with PBMC; actives raise or lower the signal
Method in brief: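 Cells are dosed in an LPS-stimulated endothelial/mononuclear co-culture and, after 24 h, VCAM-1 is quantified by ELISA. Activity in either direction is fitted relative to the DMSO negative control.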

How did the outcome turn out when O=C(O)C(F)(F)C(F)(F)C(F)(F)C(F)(F)F was run?
The outcome was “inactive”.

How did the outcome turn out when OCC(F)(F)C(F)(F)C(F)(F)C(F)(F)C(F)(F)C(F)(F)F was run?
Its outcome is “inactive”.

Which outcome does the source give for C=C(C)C(=O)OCCC(F)(F)C(F)(F)C(F)(F)C(F)(F)C(F)(C(F)(F)F)C(F)(F)F here?
The outcome was “inactive”.

For O=P(O)(O)OCCC(F)(F)C(F)(F)C(F)(F)C(F)(F)C(F)(F)C(F)(F)F, which outcome is on record?
Its outcome is “inactive”.

With O=S(=O)(OCC(F)F)C(F)(F)F as the compound, how does the outcome read?
The outcome was “inactive”.

O=C(CC(=O)C(F)(F)C(F)(F)F)C(F)(F)F was tested. Which outcome did it give?
Its outcome is “inactive”.

How did the AC50 turn out when C=CC(=O)OCC(F)(F)C(F)(F)C(F)(F)C(F)(F)COC(=O)C=C was run?
Its AC50 is 16.6 µM (active) and 16.4 µM (active).

How did the outcome turn out when CCCCCCCCC(F)(F)C(F)(F)C(F)(F)C(F)(F)C(F)(F)C(F)(F)F was run?
The outcome was “inactive”.

What does the source list for N=C(N)C(F)(F)C(F)(F)C(F)(F)C(F)(F)C(F)(F)C(F)(F)C(F)(F)F?
AC50: 40.3 µM (active); outcome: inactive

O=C(O)C(F)(F)C(F)(F)F was tested. Which outcome did it give?
Its outcome is “inactive”.

How did the outcome turn out when FC(F)(I)C(F)(F)C(F)(F)C(F)(F)I was run?
Its outcome is “inactive”.

Which outcome does the source give for FC(F)(F)C(F)(F)C(F)(F)C(F)(F)C(F)(F)C(F)(F)C(F)(F)C(F)(F)F here?
The outcome was “inactive”.

FC(F)(F)C(F)(F)C(F)(F)N(C(F)(F)C(F)(F)C(F)(F)F)C(F)(F)C(F)(F)C(F)(F)F was tested. Which outcome did it give?
The outcome was “inactive”.

For FC(F)(F)C(F)(F)CNCC(F)(F)C(F)(F)F, which outcome is on record?
Its outcome is “inactive”.

For FC(F)(F)C(F)(F)C(F)(F)C(F)(F)C(F)(F)C(F)(F)CCS, which outcome is on record?
The outcome was “inactive”.

How did the outcome turn out when O=C(O)C(F)(F)C(F)(F)C(F)(F)F was run?
The outcome was “inactive”.

What does the source list for O=C(O)C(F)(F)C(F)(F)C(F)(F)C(F)(F)C(F)(F)C(F)(F)C(F)(F)C(F)(F)Cl?
AC50: 30 µM (active); outcome: inactive

Which outcome does the source give for O=C(O)C(F)(OC(F)(F)C(F)(OC(F)(F)C(F)(OC(F)(F)C(F)(F)C(F)(F)F)C(F)(F)F)C(F)(F)F)C(F)(F)F (stereo not given) here?
The outcome was “inactive”.

With FC(F)(Br)C(F)(F)C(F)(F)C(F)(F)C(F)(F)C(F)(F)Br as the compound, how does the outcome read?
The outcome was “inactive”.

How did the outcome turn out when O=C(O)C(F)(F)C(F)(F)C(F)F was run?
The outcome was “inactive”.

O=C(O)C(F)(OC(F)(F)C(F)(OC(F)(F)C(F)(F)C(F)(F)F)C(F)(F)F)C(F)(F)F (stereo not given) was tested. Which outcome did it give?
The outcome was “inactive”.

With CCCCC(CC)COP(=O)(O)OCC(CC)CCCC (stereo not given) as the compound, how does the outcome read?
Its outcome is “inactive”.

For C=CC(F)(F)C(F)(F)C(F)(F)C(F)(F)C(F)(F)C(F)(F)C(F)(F)C(F)(F)F, which outcome is on record?
The outcome was “inactive”.

COC(=O)CCC(F)(F)C(F)(F)C(F)(F)C(F)(F)F was tested. Which outcome did it give?
The outcome was “inactive”.

C=CC(=O)OCC(F)(F)C(F)(F)C(F)(F)C(F)(F)C(F)(F)C(F)(F)C(F)(F)F was tested. Which outcome did it give?
The outcome was “inactive”.

With FC(F)(F)C(F)(F)C(F)(F)C(F)(F)C(F)(F)C(F)(F)CC1CO1 (stereo not given) as the compound, how does the outcome read?
Its outcome is “inactive”.

With FC(F)(F)C(F)(F)C(F)(F)C(F)(F)C(F)(F)C(F)(F)C(F)(F)C(F)(F)CCS as the compound, how does the outcome read?
Its outcome is “inactive”.

With OCC(F)(F)C(F)(F)C(F)(F)C(F)(F)C(F)(F)C(F)F as the compound, how does the outcome read?
Its outcome is “inactive”.

With FC1CC(F)(F)C(F)(F)C1(F)F (stereo not given) as the compound, how does the outcome read?
Its outcome is “inactive”.

For FC(F)(F)C(F)(F)C(F)(F)CI, which outcome is on record?
Its outcome is “inactive”.

With NC(=O)C(F)(F)C(F)(F)C(F)(F)C(F)(F)F as the compound, how does the outcome read?
Its outcome is “inactive”.

C=CC(F)(F)C(F)(F)C(F)(F)C(F)(F)C(F)(F)C(F)(F)C(F)(F)C(F)(F)C=C was tested. Which outcome did it give?
Its outcome is “inactive”.

Which outcome does the source give for OCC(F)(F)C(F)(F)C(F)(F)C(F)F here?
Its outcome is “inactive”.

For OCC(F)(F)C(F)(F)C(F)(F)F, which outcome is on record?
The outcome was “inactive”.

OCCCC(F)(F)C(F)(F)C(F)(F)F was tested. Which outcome did it give?
Its outcome is “inactive”.

How did the outcome turn out when O=S(=O)(OCCOC(F)(F)F)C(F)(F)F was run?
The outcome was “inactive”.
